The nature of test [1]: CCTE_Shafer_MEA_acute_per_network_burst_electrodes_number_mean: CCTE's Neural Acute Assay for Mean Number of Electrodes in a Network Burst, Shafer Lab (AID 2284021).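 Further: curves fitted for decreases only so hits reduce electrodes per burst.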 The essentials: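 Rat primary cortical neurons on 16-electrode MEA wells were recorded 40 min at baseline on DIV 13 or 15, then 40 min after compound (0.03-40 uM), at 37 C. Value is percent change per well, fitted in loss direction versus DMSO.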

The nature of test [2]: CCTE_Shafer_MEA_acute_cross_correlation_area: CCTE's Neural Acute Assay for Area of Cross Correlation, Shafer Lab (AID 2284024).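 Further: area under pooled inter-electrode spike cross-correlation near zero lag as percent change from own baseline; curves fitted for loss of cross-correlation area so actives lower synchrony.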 The essentials: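 Primary rat cortical neurons on 48-well MEA plates (16 electrodes/well) were recorded 40 min at baseline on DIV 13 or 15, then 40 min with compound (0.03-40 uM) at 37 C; cross-correlation area expressed as percent change from baseline.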

A short description of test [3]: CCTE_Shafer_MEA_acute_synchrony_index: CCTE's Neural Acute Assay for Synchrony, Shafer Lab (AID 2284027).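 Further: network synchrony index of spontaneous spiking in primary rat cortical neurons on MEAs; fitted for loss of signal so actives lower synchrony relative to DMSO.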 The essentials: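 Primary rat cortical neurons on 48-well MEAs, dosed at 0.03–40 uM on DIV 13 or 15. Spikes are recorded for 40 min at 37C before and after exposure, and synchrony index (0–1) is expressed as percent change from baseline per well.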
A short description of test [4]: CCTE_Deisenroth_AIME_384WELL_CTox_Active: Cytotoxicity Assessment (CTOX) in CCTE's 384-well Estrogen Receptor Transactivation Assay with AIME metabolic competence (metabolism positive), Deisenroth Lab (AID 2284037; active means hit-call score of the fitted dose curve at least 0.9, where 1 is the maximum;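 further: activity means signal loss indicating cell death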). The essentials:
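VM7Luc4E2 breast cells received medium pre-incubated 2 h with chemical over alginate microspheres holding induced male Sprague Dawley rat liver S9; viability read 24 h later by protease-substrate fluorescence. Loss of signal, bidirectional fit, 0.002–200 uM.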

A short description of test [5]: CCTE_Deisenroth_AIME_384WELL_CTox_Inactive: Cytotoxicity Assessment (CTOX) in CCTE's 384-well Estrogen Receptor Transactivation Assay without AIME metabolic competence (metabolism negative), Deisenroth Lab (AID 2284039; active means hit-call score of the fitted dose curve at least 0.9, where 1 is the maximum;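 further: cell viability via live-cell protease substrate cleaved to fluorescent probe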). The essentials: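 Fluorescent protease-substrate viability readout after 24 h exposure of VM7Luc4E2 cells to conditioned medium. Chemicals (0.002–200 uM) first sat 2 h over alginate-water beads, no S9. Data fitted bidirectionally, loss of signal meaning viability loss.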

The target in test [6] is Estrogen receptor (Homo sapiens) (UniProt P03372). Description: CCTE_Deisenroth_AIME_384WELL_LUC_Active: CCTE's 384-well Estrogen Receptor Transactivation Assay with AIME metabolic competence (ERTA luciferase; metabolism positive), Deisenroth Lab (AID 2284030; active means hit-call score of the fitted dose curve at least 0.9, where 1 is the maximum). The essentials: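 Test chemicals (10-point series, 0.002 - 200 uM) were preincubated 2 hours with alginate-immobilized phenobarbital/beta-naphthoflavone-induced male Sprague Dawley rat liver S9; conditioned medium then went onto VM7Luc4E2 breast cells for 24 hour. Luciferase gain-of-signal fitted relative to 17beta-estradiol.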

The target is the same in test [7]. Description: CCTE_Deisenroth_AIME_384WELL_LUC_Inactive: CCTE's 384-well Estrogen Receptor Transactivation Assay without AIME metabolic competence (ERTA luciferase; metabolism negative), Deisenroth Lab (AID 2284038; active means hit-call score of the fitted dose curve at least 0.9, where 1 is the maximum;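 further: hits raise estrogen receptor luciferase signal so potencies reflect agonists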). The essentials:
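Metabolism-negative mode: chemicals (10-point, 0.002–200 uM) held 2 h with alginate-water microspheres, then conditioned medium applied to VM7Luc4E2 cells for 24 h. Luciferase induction referenced to 17beta-estradiol.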

For test [8] the target is unchanged. Description: CCTE_Deisenroth_AIME_384WELL_LUC_Shift: CCTE's 384-well Estrogen Receptor Transactivation Assay with AIME metabolic competence data shift (ERTA luciferase; difference in metabolism positive and negative), Deisenroth Lab (AID 2284041).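 Further: shift is response with S9 minus without S9 so positive means metabolism raised ER signal.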 The essentials: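 Here, parent compounds undergo 2 h phase I metabolism by PB/BNF-induced rat S9 before 24 h transactivation in VM7Luc4E2 cells; the curve models S9-positive minus S9-negative response over a 10-point series.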

Test [9] shares this target. Description: CCTE_Deisenroth_AIME_96WELL_LUC_Active: CCTE's 96-well Estrogen Receptor Transactivation Assay with AIME metabolic competence (ERTA luciferase; metabolism positive), Deisenroth Lab (AID 2284023; active means hit-call score of the fitted dose curve at least 0.9, where 1 is the maximum). The essentials: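 Chemicals pre-incubated 2 h with alginate-immobilized phenobarbital/beta-naphthoflavone-induced male Sprague Dawley rat liver S9, then medium transferred to VM7Luc4E2 cells for 24 h luciferase read-out. 10-point series 0.002 - 200 uM; fitted relative to 17beta-estradiol.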

For test [10] the target is unchanged. Kind of test: CCTE_Deisenroth_AIME_96WELL_LUC_Inactive: CCTE's 96-well Estrogen Receptor Transactivation Assay without AIME metabolic competence (ERTA luciferase; metabolism negative), Deisenroth Lab (AID 2284025; active means hit-call score of the fitted dose curve at least 0.9, where 1 is the maximum). The essentials: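 VM7Luc4E2 breast cells, luciferase read 24 h after dosing with medium pre-incubated 2 h on alginate-water lids (metabolism negative). 10-point series 0.002–200 uM, single technical replicate, n≥4; fit relative to 17beta-estradiol.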

Test [11] in a line: CCTE_Deisenroth_AIME_96WELL_CTox_Active: Cytotoxicity Assessment (CTOX) in CCTE's 96-well Estrogen Receptor Transactivation Assay with AIME metabolic competence (metabolism positive), Deisenroth Lab (AID 2284028; active means hit-call score of the fitted dose curve at least 0.9, where 1 is the maximum). The essentials:
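Chemicals (0.002–200 uM) were first incubated 2 h with alginate-immobilized phenobarbital/beta-naphthoflavone-induced male rat liver S9; conditioned medium then went onto VM7Luc4E2 cells for 24 h, with viability read by protease-substrate fluorescence, fitted bidirectionally.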

Test [12] in a line: CCTE_Shafer_MEA_dev_firing_rate_mean: CCTE's Neural Network Formation Assay for Mean Firing Rate, Shafer Lab (AID 2284031).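 On AC50: curve fitted for loss of firing so AC50 reflects decreased mean firing rate.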 The essentials: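 Primary rat cortical neurons on 48-well MEA plates, exposed from plating day 0 with dosing renewed on DIV 5 and 9. Mean well firing rate over active electrodes, recorded days 5, 7, 9, 12, summarised as trapezoidal AUC.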
Test [13] can be described thus: CCTE_Shafer_MEA_dev_per_burst_spike_percent: CCTE's Neural Network Formation Assay for Percent of Spikes in a Burst, Shafer Lab (AID 2284032).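 On AC50: fitted as a decrease in burst spike percentage below DMSO baseline.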 The essentials:
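Rat primary cortical neurons on 16-electrode MEA wells, dosed from plating day 0 for 12 days with renewal on DIV 5 and 9; spikes-in-bursts percentage averaged over bursting electrodes, collapsed as AUC across days 5, 7, 9, 12; loss direction versus DMSO.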

A short description of test [14]: CCTE_Shafer_MEA_dev_burst_rate: CCTE's Neural Network Formation Assay for Burst Rate, Shafer Lab (AID 2284042).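 On AC50: potency for loss of burst rate below DMSO control.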 The essentials: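 Exposure ran continuously over 12 days of network development in rat cortical cultures, with compound refreshed during full media changes on DIV 5 and 9. Single-electrode bursts per recording time, well-mean over active electrodes, trapezoidal AUC across days 5–12, fitted downward relative to DMSO.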

Test [15] can be described thus: CCTE_Shafer_MEA_dev_per_burst_interspike_interval: CCTE's Neural Network Formation Assay for Burst Interspike Interval, Shafer Lab (AID 2284044).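 Further: mean spike spacing inside bursts as AUC over recordings on days 5 7 9 12.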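 On AC50: potency for a decrease of within-burst interspike interval below DMSO level.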 The essentials:
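Rat cortical primary cultures, 16 electrodes/well; compound from plating, renewed with full media change DIV 5 and 9. Spikes via adaptive detector; per-burst ISI well-mean over active bursting electrodes; AUC of DIV 5/7/9/12 recordings; loss-direction fit vs DMSO.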

Test [16] in a line: CCTE_Shafer_MEA_dev_burst_duration_mean: CCTE's Neural Network Formation Assay for Mean Burst Duration, Shafer Lab (AID 2284045).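 On AC50: curve fitted for loss meaning shorter burst duration than DMSO.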 The essentials:
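Primary rat cortical neurons on PEI-coated 16-electrode MEA wells, exposed from plating through day 12 with compound renewed at DIV 5 and 9; spontaneous activity recorded days 5, 7, 9, 12. Well-mean burst duration collapsed as trapezoidal AUC, fitted for loss versus DMSO.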

Test [17] is described as follows: CCTE_Shafer_MEA_dev_interburst_interval_mean: CCTE's Neural Network Formation Assay for Mean Interburst Interval, Shafer Lab (AID 2284046).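 Further: well-mean interburst interval of bursting electrodes as AUC over four recording days; curve fitted for decrease in interburst interval relative to DMSO.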 The essentials:
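Primary rat cortical neurons on PEI-coated 48-well MEA plates (laminin added with cells at plating) (16 electrodes/well), exposed from plating day 0 with renewal at DIV 5 and 9. Mean inter-burst interval averaged over bursting electrodes, AUC across days 5, 7, 9, 12; DMSO baseline.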

The nature of test [18]: CCTE_Shafer_MEA_dev_inter_network_spike_interval_mean: CCTE's Neural Network Formation Assay for Mean Inter-network Spike Interval, Shafer Lab (AID 2284047).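 On AC50: potency for a decrease in mean inter-network spike interval below DMSO.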 The essentials:
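Mean time between consecutive network-spike peaks, recorded extracellularly (adaptive spike detection) on DIV 5, 7, 9 and 12, summarized as trapezoidal AUC. Rat cortical cultures on MEAs dosed continuously days 0–12, re-dosed at feeds; loss-of-signal fit relative to DMSO.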

Test [19] can be described thus: CCTE_Shafer_MEA_dev_network_spike_number: CCTE's Neural Network Formation Assay for Number of Network Spikes, Shafer Lab (AID 2284048).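 Further: synchronized bursts across electrodes counted on days 5 7 9 12 and integrated as AUC.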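 On AC50: fit as a loss of signal meaning fewer network spikes than DMSO.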 The essentials:
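Primary rat cortical neurons were seeded at 1.5 x 10^5 cells/well on PEI-coated 16-electrode MEA wells with laminin, exposed from plating day 0, compound renewed at DIV 5 and 9. Network spikes were recorded on days 5, 7, 9, 12 and summarized as trapezoidal AUC versus DMSO.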

The results in this text go back to PubChem BioAssay (EPA / NIEHS).

Records with an inconclusive call do not appear. The source made the active and inactive calls. How the source made its calls, unless noted: active means hit-call score of the fitted dose curve at least 0.9, where 1 is the maximum; inactive means score below 0.9.

Chain of Estrogen receptor (Homo sapiens) (P03372 whole entry, looked up): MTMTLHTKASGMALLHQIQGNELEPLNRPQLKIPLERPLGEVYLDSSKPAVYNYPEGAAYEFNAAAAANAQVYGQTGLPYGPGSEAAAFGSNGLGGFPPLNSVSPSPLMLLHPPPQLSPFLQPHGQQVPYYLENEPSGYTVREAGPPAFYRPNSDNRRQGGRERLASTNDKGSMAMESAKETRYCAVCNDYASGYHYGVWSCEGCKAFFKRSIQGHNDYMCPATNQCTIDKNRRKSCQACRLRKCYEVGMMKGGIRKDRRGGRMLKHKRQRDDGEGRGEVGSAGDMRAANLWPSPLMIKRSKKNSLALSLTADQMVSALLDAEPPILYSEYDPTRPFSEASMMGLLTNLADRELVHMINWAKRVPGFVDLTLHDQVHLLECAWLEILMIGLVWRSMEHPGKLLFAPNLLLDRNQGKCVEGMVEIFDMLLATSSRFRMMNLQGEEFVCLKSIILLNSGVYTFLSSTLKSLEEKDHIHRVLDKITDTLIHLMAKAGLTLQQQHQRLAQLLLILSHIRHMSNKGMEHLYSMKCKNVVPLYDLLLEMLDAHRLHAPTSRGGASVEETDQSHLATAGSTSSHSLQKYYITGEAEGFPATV

The AC50 is the concentration at which the activity in the assay is half-maximal. Take `C=CCOC(Cn1ccnc1)c1ccc(Cl)cc1Cl` (stereo not given): the compound was classed as inactive in [1] and in test [2]. Moreover, the AC50 in [3] was 8510 nM (active).

Take `CC(C)CCCCCCc1ccc(O)cc1`: the call in [1] and in [2] was inactive. The AC50 in test [3] was 16000 nM (active).

In the case of `O=C(c1ccccc1)C1CCCCC1`, the outcome in [1], in [2] and in test [3] was inactive.

Turning to `CCNc1nc(N)nc(Cl)n1`, the compound was called inactive in [1], in [2] and in [3].

Regarding `CC(=O)[C@H]1CC[C@H]2[C@@H]3CCC4=CC(=O)CC[C@]4(C)[C@H]3CC[C@]12C`, the compound was classed as inactive in test [4]. Also, the AC50 in test [5] was 27400 nM (active).

`CC(C)(C)[C@@H](O)[C@@H](Cc1ccc(Cl)cc1)n1cncn1`: the compound was classed as inactive in [1], in test [2] and in [3].

For `CCCCOC(=O)[C@@H](C)Oc1ccc(Oc2ccc(C(F)(F)F)cn2)cc1`, the compound was classed as inactive in test [6], in test [4], in test [7] and in test [8].

Regarding `CCOC(=O)c1ccc(O)cc1`, the compound was called inactive in test [9] and in test [11]. The AC50 in [10] is 40700 nM (active).

Regarding `C[C@]12CC[C@@H]3c4ccc(O)cc4C[C@@H](CCCCCCCCCS(=O)CCCC(F)(F)C(F)(F)F)[C@H]3[C@@H]1CC[C@@H]2O` (stereo not given in full), the outcome in test [9] and in test [10] was inactive.

In the case of `CSC(=O)c1cccc2nnsc12`, the compound was classed as inactive in [1], in test [2], in [3], in [6], in test [12] and in test [13]. Also, the result in test [4], in [7], in [5], in test [8], in test [14] and in [15] was inactive. The outcome in test [16], in [17], in test [18] and in test [19] was inactive.

Turning to `COC(=O)c1ccccc1C(=O)O`, the outcome in test [1], in test [2] and in [3] was inactive.

With `S=C(S)NCCNC(=S)S.[Mn+2].[S-]C([S-])=NCCN=C([S-])[S-].[Zn+2]`, the compound was classed as inactive in test [12], in test [14], in test [15], in test [16], in test [17] and in test [18]. Moreover, the compound was called inactive in [19]. In test [13], the AC50 is 7520 nM (active).

Regarding `CCCN(CCC)c1c([N+](=O)[O-])cc(C(F)(F)F)c(N)c1[N+](=O)[O-]`, the result in [1], in [2] and in [3] was inactive.

For `Cc1nn(C)c(Oc2ccccc2)c1C=NOCc1ccc(C(=O)OC(C)(C)C)cc1`, the result in [1], in test [4], in test [5] and in test [8] was inactive. In addition, the AC50 in test [2] is 3 nM (active); in test [3] it was 3270 nM (active); in test [12], 4.42 nM (active); in [13], 2.93 nM (active); in [14], 5.44 nM (active); in test [15] it was 2.74 nM (active). In addition, the AC50 is 0.277 nM (active) in test [16], 2.91 nM (active) in test [17], 3.61 nM (active) in test [18] and 1.4 nM (active) in [19].
